For orientation: inhibition means the relative decrease from the control value, in per cent.

In all, about 370,000 compounds went through this assay and about 2,100 (0.57%) were called active. The entries come from a sample that favours actives as a whole. A number with no mark means an inactive call.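 How the source made its calls: active means inhibition above mean plus 3 SD of compounds lying within the high and low control bounds (cut at about 19% in these data); inactive means the rest.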

The experiment deals with Group 3 secretory phospholipase A2 (Homo sapiens) (UniProt Q9NZ20). The experiment is described as follows: HGIII-sPLA2 enzyme inhibition – biochemical, QFRET, BODIPY PC-A2 liposome substrate, primary screen (AID 743126).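 Further: 0% = median of test compound wells and 100% = no enzyme DMSO wells.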 As to conditions: QFRET BODIPY PC-A2 liposome hydrolysis, fluorescence; at 12.2 µM; hits give high values.
Group 3 secretory phospholipase A2 (Homo sapiens), sequence (Q9NZ20 whole entry, looked up): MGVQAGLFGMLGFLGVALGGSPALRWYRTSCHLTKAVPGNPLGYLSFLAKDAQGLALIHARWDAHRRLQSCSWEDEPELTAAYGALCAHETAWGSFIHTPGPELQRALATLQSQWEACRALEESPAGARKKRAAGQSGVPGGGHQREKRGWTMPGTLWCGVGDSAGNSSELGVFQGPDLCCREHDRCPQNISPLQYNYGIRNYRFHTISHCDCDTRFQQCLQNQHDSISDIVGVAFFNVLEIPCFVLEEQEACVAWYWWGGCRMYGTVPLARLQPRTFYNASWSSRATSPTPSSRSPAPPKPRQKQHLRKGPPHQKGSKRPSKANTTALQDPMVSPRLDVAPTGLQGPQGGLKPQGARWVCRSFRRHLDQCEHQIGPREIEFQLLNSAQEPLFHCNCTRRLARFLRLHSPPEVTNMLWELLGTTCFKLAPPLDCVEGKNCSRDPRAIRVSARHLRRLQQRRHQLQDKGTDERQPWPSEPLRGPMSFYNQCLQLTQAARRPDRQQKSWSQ
For `COc1cc(/C=C/C(=O)n2cnc3ccccc32)cc(OC)c1OC`, the inhibition is 11.9%.

With `CCc1ccc(-c2nn(-c3ccccc3)cc2CSC(=N)N)cc1`, the inhibition is 15.7%.

Regarding `CCn1c2ccccc2c2cc(NC(=O)CSc3nnc(-c4ccccc4)n3-c3ccc(C)cc3)ccc21`, the inhibition is -1.34%.

`CCC(=O)Nc1ccc2c(c1)C(=O)N(C)[C@H]1CC[C@H](CC(=O)NCCOC)O[C@@H]1CO2`: the inhibition was -9.58%.

`COc1cccc(CNCCc2c[nH]c3ccccc23)c1OCc1ccccc1F`: the inhibition is -6.09%.

Regarding `CC(C)CNc1cccc2c1S(=O)(=O)N(Cc1cn(Cc3ccccc3C(F)(F)F)nn1)Cc1ccccc1O2`, the inhibition was 6.58%.

With `CCCCNC(=O)C[C@H]1C[C@@]2(C(=O)OC)C(=C[C@H](COCc3ccccc3)O[C@@H]2C)N(Cc2ccc(Cl)cc2Cl)C1=O`, the inhibition is -3.1%.

As to `C=CCN1C(=O)[C@@H](CC(=O)NCCCOCCCC)[C@]2(C(=O)OCC)CCCCC/C=C/12`, the inhibition is -8.97%.

`COC(=O)[C@H](C(C)C)N1CCc2nnn(Cc3ccc(C)cc3)c2-c2ccccc2S1(=O)=O`: the inhibition is -9.33%.

For `CCS(=O)(=O)N1Cc2ccccc2CC1C(=O)Nc1ccc(OC)cc1OC` (stereo not drawn), the inhibition was -0.28%.

In the case of `COC(=O)c1cccc(Cn2ccc3ccc(-c4ccc5ccn(C(=O)C6CCCCC6)c5c4)cc32)c1`, the inhibition is -3.82%.

As to `CC[C@]1(O)C[C@@H]2CN(CCc3c([nH]c4ccccc34)[C@@](C(=O)OC)(c3cc4c(cc3OC)N(C)[C@H]3[C@@](O)(C(=O)OC)[C@H](OC(C)=O)[C@]5(CC)C=CCN6CC[C@]43[C@@H]65)C2)C1`, the inhibition was 24.8% (active).

In the case of `N#CC1(Nc2ccc(-c3ccc(Cl)cc3)cc2)CCCC1`, the inhibition was 23.6% (active).

On to `COc1ccc(-n2c(COc3ccc(C)cc3)nnc2SCC(=O)Nc2ccc(Oc3ccccc3)cc2)cc1`, for which the inhibition is -8.43%.

As for `Nc1ccc2c(c1)C(O)c1ccc(Cl)cc1-2` (stereo not drawn), the inhibition was 19.6% (active).

`CC(=O)Oc1ccc2c(c1)C(=O)c1ccccc1C2=O`: the inhibition was 20.7% (active).

On to `CCOc1ccc(/C=N/NC(N)=S)cc1`, for which the inhibition was 19.5% (active).

Take `O=C(CSc1nnc(COc2ccccc2)n1-c1ccc(Cl)cc1)Nc1ccc2c(c1)OCO2`: the inhibition was -14.5%.

As for `Cc1nnc(SCCCn2c(N3CCCCC3)nc3c2c(=O)[nH]c(=O)n3C)s1`, the inhibition was -3.33%.

Take `O=C(COC(=O)/C=C/c1nc2ccccc2s1)Nc1ccccc1Oc1ccccc1`: the inhibition is 8.15%.

In the case of `COc1cc(/C=N/n2c(C)n[nH]c2=S)ccc1OCc1ccccc1`, the inhibition is 20.9% (active).

`CC(C)N1CCCCC(NC(=O)C(C)(C)C)C1=O` (stereo not drawn): the inhibition is -4.58%.

As for `COCCn1c(SCC(=O)Nc2cc(OC)ccc2OC)nc2c(c1=O)SC(C)C2` (stereo not drawn), the inhibition is 20.3% (active).

On to `COc1ccc(S[C@]2(C(=O)N(C)C)CC(=O)N(c3ccc(OC)cc3)[C@@H]2c2ccc(OC)cc2)cc1`, for which the inhibition is -13.3%.

With `Nc1[nH]c(/C=C2/CCCCC2n2[nH]c(=O)n(-c3ccccc3)c2=O)c(Cc2ccccc2)[n+]1Cc1ccccc1` (stereo not drawn), the inhibition is -5.57%.

With `Cc1ccc(C2=CCN(C)C(=O)N2c2ccc(Cl)cc2)cc1`, the inhibition was -5.31%.

Consider `C=CCN(Cc1ccc2c(c1)OCO2)C(C#CC1CC1)C(C)(C)C` (stereo not drawn), for which the inhibition is 7.02%.

For `O=C(NCCCc1ccccc1)[C@H](Cc1ccccc1)NC1(C(=O)NCCc2c[nH]c3ccccc23)CCC1`, the inhibition is -86.7%.

Consider `COc1ccc(CCNC(=O)CCC(=O)NC2CCCCC2)cc1OC`, for which the inhibition is 3.45%.

For `COc1ccccc1C(=O)NC1CCCCN(C(C)C)C1=O` (stereo not drawn), the inhibition is 12.1%.

Regarding `COC(=O)[C@@]12CCCCC=C1N(CCc1ccc(Cl)cc1)C(=O)[C@H]2CC(=O)NCc1ccc(OC)c(OC)c1`, the inhibition was -15%.

Regarding `O=S1(=O)c2c(cccc2N2CC[C@H](O)C2)O[C@@H]2CCN1C2`, the inhibition was 4.99%.

As to `C=CCOc1ccc(/C=N/n2cncn2)cc1OC`, the inhibition was 2.27%.

On to `CCc1cccc(CC)c1NC(=S)NCc1ccc2[nH]c(C)cc2c1`, for which the inhibition was 20.3% (active).

Consider `C=CCN1C(=O)[C@@H](CC(=O)NCC2CCCCC2)[C@]2(C(=O)OC)CCCCC=C12`, for which the inhibition was -6.71%.

Take `CCNC(=S)Nc1ccc(OC(F)(F)F)cc1`: the inhibition was 20.4% (active).

Consider `COc1cc(C(=O)NCC(=O)NCCSc2ccc(Br)cc2)cc(OC)c1OC`, for which the inhibition was -0.46%.

For `CCOC(=O)NC(=O)C(=CNc1cccc(OC)c1)C(=O)NC(=O)OCC`, the inhibition was 5.9%.

On to `COc1ccc2c(c1)CN1CN(CCc3ccccc3)S(=O)(=O)CC21` (stereo not drawn), for which the inhibition was 1.49%.

`CCOc1ccc(Br)cc1S(=O)(=O)Nc1cccc(S(=O)(=O)N(CC)CC)c1`: the inhibition is -8.7%.

Turning to `O=C(NCc1cccs1)C1CCCN(S(=O)(=O)c2ccc([N+](=O)[O-])cc2)C1` (stereo not drawn), the inhibition was 2.84%.

Take `CCOC(=O)[C@]12CCCC=C1N(Cc1ccc(OC)cc1)C(=O)[C@@H]2CC(=O)NCc1cccs1`: the inhibition is -4.75%.

Consider `C[C@@H]1CN([C@@H](C)CO)C(=O)c2cccc(NC(=O)Nc3cccc4ccccc34)c2O[C@H]1CN(C)S(=O)(=O)c1ccccc1F`, for which the inhibition was -21.9%.

For the compound `C[C@H](C(=O)N(C)c1ccccc1)[C@@H](O)c1ccc(Cl)cc1`, the inhibition is -2.63%.

With `CCOC(=O)[C@]12CCCC=C1N(Cc1ccc(OC)cc1)C(=O)[C@@H]2CC(=O)N1CCOCC1`, the inhibition is 3.77%.

Regarding `C/C(=N\NC(=S)Nc1ccc(C)cc1)c1cc2ccccc2o1`, the inhibition is 23.9% (active).

For `COC(=O)[C@]12C[C@H](CC(=O)N3CCN(C(=O)C4CC4)CC3)C(=O)N(CCC3=CCCCC3)C1=C[C@H](C(C)C)O[C@@H]2C1CC1`, the inhibition is 4.41%.

With `O=C(Nc1nc2ccc(Cl)cc2s1)c1cc(-c2ccc(Cl)cc2)nc2ccccc12`, the inhibition was 13.3%.

With `COc1cc2c(cc1OC)C(c1ccccc1Br)NC(=O)C2` (stereo not drawn), the inhibition was 13.2%.

On to `CCOC(=O)c1cccc(NC(=O)CN(C)S(=O)(=O)c2ccc(-c3cocn3)s2)c1`, for which the inhibition was -2.93%.

On to `CCCCCOC(=O)c1ccc(N2C(=O)C3C4C=CC(C4)C3C2=O)cc1` (stereo not drawn), for which the inhibition was -15.1%.

On to `CC(C)=C1C2CCC1C1C(=O)N(NC(=O)c3ccco3)C(=O)C21` (stereo not drawn), for which the inhibition is 0.15%.

In the case of `CCN(C(=O)[C@@H](C1CC1)[C@@H](O)c1ccc2ccccc2c1)c1ccccc1`, the inhibition was 4.03%.

Turning to `Cn1c2c(c(=O)n(C)c1=O)C1c3ccccc3OCC1C(C)(C)O2` (stereo not drawn), the inhibition was 20.6% (active).

In the case of `Cc1cccc(NC(=S)NCc2ccc3[nH]c4c(c3c2)CCCC4)c1`, the inhibition is -9.81%.

On to `O=C(NC1CCCCN(Cc2ccc(Cl)cc2)C1=O)c1ccc(Br)cc1` (stereo not drawn), for which the inhibition was 2.5%.

As for `C/C(=N\Nc1ccc(Cl)nn1)c1ccccc1O`, the inhibition was 23.4% (active).

As for `CCCCCOc1ccc(CSC2=NCCN2)cc1[N+](=O)[O-]`, the inhibition is -1.57%.

`CC(C)CNC(=O)OCc1cn(Cc2ccc(F)cc2)nn1`: the inhibition was 1.52%.

`CSC1=NCCN1C(=O)Cc1cccc2ccccc12`: the inhibition was 7.18%.

Turning to `CCOC(=O)c1csc(NC(=O)Nc2cccc(OC)c2)n1`, the inhibition is -1.84%.

Consider `CC(Oc1ccc(Cl)cc1)C(=O)Nc1ncccn1` (stereo not drawn), for which the inhibition is 1.61%.

Turning to `COC(=O)C[C@@H]1CC[C@H]2[C@@H](COc3ccc(NS(=O)(=O)CC(F)(F)F)cc3C(=O)N2C)O1`, the inhibition is 6.09%.

In the case of `COC(=O)[C@H](C(C)C)N(CCc1cn(Cc2ccccc2)nn1)S(=O)(=O)c1ccc(F)cc1Br`, the inhibition is -2.33%.

As to `COCCN(C(=O)c1ccco1)c1nnc(-c2ccc(OC)cc2)s1`, the inhibition was -1.24%.

For `CC(C)(C)c1ccc(CSc2nnc(-c3cccs3)o2)cc1`, the inhibition is -0.56%.

For the compound `CC1=CC(C)(C)NC(=S)N1NC(=O)c1ccccc1Cl`, the inhibition was 4.76%.

As for `COc1ccc2c(C(C)c3ccc(N)cc3)cn(C)c2c1` (stereo not drawn), the inhibition is 9.83%.

Take `COc1ccc(C2Nc3ccccc3C(=O)N2Cc2cccs2)cc1COc1c(C)cccc1C` (stereo not drawn): the inhibition was 4.57%.

In the case of `O=C(Nc1cc(F)cc(F)c1)OC1CCC12CCC(c1ccccc1)CC2` (stereo not drawn), the inhibition is -7.77%.

Consider `Cc1ccc(OCc2nnc(SC/C=C/c3ccccc3)n2Cc2ccco2)cc1`, for which the inhibition is -14.9%.

Turning to `CCOc1ccc2[nH]c(=S)sc2c1`, the inhibition was 23.5% (active).

`COC(=O)[C@@]12CCCCC3=C1N(CCC3)C(=O)[C@H]2CC(=O)NCc1cccc2ccccc12`: the inhibition was -12%.

Turning to `CCN(CC)S(=O)(=O)c1cc(C(=O)Nc2ccccn2)ccc1C`, the inhibition was -0.99%.

In the case of `COc1cccc(Nc2nnc(SCC(=O)N3CC(C)OC(C)C3)s2)c1` (stereo not drawn), the inhibition was 13.8%.

As to `O=C(OC12CCCN(C1)/C(=C/c1ccccc1)C2)c1ccco1` (stereo not drawn), the inhibition was 4.15%.

For the compound `O=C(NC1CCC1)c1ccc(C#Cc2cccc(F)c2)c[n+]1[O-]`, the inhibition is -4.97%.

Take `CCOC(=O)C1(Cc2ccccc2)CCN(Cc2cn(C(C)=O)c3ccccc23)CC1`: the inhibition was -23.2%.

As for `Nc1[nH]c(C(=O)c2ccccc2)c(-c2ccc(Br)cc2)c1C(=O)NC1CC1`, the inhibition was 25.4% (active).

On to `C=CCN1C(=O)[C@@H](CC(=O)N2CCN(C(=O)OCC)CC2)[C@]2(C(=O)OCC)CCCCC/C=C/12`, for which the inhibition was 3.8%.

For `Cc1nn(C)c(C(=O)NNC(=S)NC2CCCCC2)c1Cl`, the inhibition is 4.69%.

`CC(=O)c1ccc(Nc2nc(C(N)c3ccccc3Cl)cs2)cc1` (stereo not drawn): the inhibition was -4.25%.

With `C=CCN(C)CC#Cc1ccccc1`, the inhibition is 6.96%.

As for `CC(=O)OCCN1CCCC12CCC(c1ccccc1)CC2` (stereo not drawn), the inhibition was 11.1%.

`CC(=O)Nc1nc2ncccn2c1-c1ccc(C(F)(F)F)cc1`: the inhibition was 11.9%.

For the compound `O=[N+]([O-])c1ccccc1S(=O)(=O)Nc1cccc2cccnc12`, the inhibition was 6.98%.

As for `Cc1cccc(-n2cnc(C(=O)NNC(=S)Nc3ccccc3)c2)n1`, the inhibition is 38.5% (active).

For the compound `CC(NC(=O)Cn1cc(C(F)(F)F)cc(Cl)c1=O)c1ccccc1` (stereo not drawn), the inhibition is 0.8%.

These data come from PubChem BioAssay AID743126 (The Scripps Research Institute Molecular Screening Center, 2013).
